# Laboratory results from PubChem BioAssay (NCI).
# The panel holds about 83,000 compounds, 20% with a hit somewhere; the sample as a whole holds those more often.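 Method: cells in 96-well plates; compound added at one concentration; 48 h incubation; percent growth measured; values under 10 scored active.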 Unmarked numbers belong to inactive results. Active and inactive are the calls of the source.
# Experiments:
# Assay in all cases: NCI-60 one-dose screen, 48 h (100 = growth as untreated, 0 = no growth, -100 = all killed)
# Settings in all cases: 10 µM unless noted
# NCI-H23 lung = test system: NCI-H23 lung
# NCI-H226 lung = test system: NCI-H226 lung
# NCI-H322M lung = test system: NCI-H322M lung
# HOP-62 NSCLC = test system: HOP-62 NSCLC
# NCI-H460 lung = test system: NCI-H460 lung
# HOP-92 NSCLC = test system: HOP-92 NSCLC
# NCI-H522 lung = test system: NCI-H522 lung
# A549/ATCC NSCLC = test system: A549/ATCC NSCLC
# 786-0 renal = test system: 786-0 renal
# COLO 205 colon = test system: COLO 205 colon
# DU-145 prostate = test system: DU-145 prostate
# K-562 leukemia = test system: K-562 leukemia
# MALME-3M melanoma = test system: MALME-3M melanoma
# MDA-MB-231 breast = test system: MDA-MB-231 breast
# RXF 393 renal = test system: RXF 393 renal
# SF-268 CNS = test system: SF-268 CNS
# SF-295 CNS = test system: SF-295 CNS
# SF-539 CNS = test system: SF-539 CNS
# UACC-257 melanoma = test system: UACC-257 melanoma
# M14 melanoma = test system: M14 melanoma
SMILES,growth (NCI-H23 lung),growth (NCI-H226 lung),growth (NCI-H322M lung),growth (HOP-62 NSCLC),growth (NCI-H460 lung),growth (HOP-92 NSCLC),growth (NCI-H522 lung),growth (A549/ATCC NSCLC),growth (786-0 renal),growth (COLO 205 colon),growth (DU-145 prostate),growth (K-562 leukemia),growth (MALME-3M melanoma),growth (MDA-MB-231 breast),growth (RXF 393 renal),growth (SF-268 CNS),growth (SF-295 CNS) [%],growth (SF-539 CNS),growth (UACC-257 melanoma),growth (M14 melanoma)
CNCc1cccc2c1OCCOCCN(C)C(=O)CN(C)S(=O)(=O)c1ccc(cc1)-c1cnc(N)c(n1)C(=O)N2,6.92% (active),-33.3% (active),40.4%,-6.9% (active),-40.9% (active),46.5%,23.5%,11.9%,-40.3% (active),19.9%,7.84% (active),-39.5% (active),-85.3% (active),67.6%,-0.929% (active),28.3%,36.1,-50.7% (active),41.6%,2.41% (active)
Nc1c(C(=O)Nc2cccc3ncccc23)sc2nc3c(cc12)C(=O)CCC3,53.8%,62.2%,62.2%,39%,19.9%,41.8%,11.1%,49.6%,56.5%,45.9%,69.9%,31.1%,74.8%,58%,29.3%,71%,21.3,51.8%,41.6%,50.5%
CCSC1=CC(=O)c2ccccc2C1=O,85.9%,88.4%,94.6%,76.8%,112%,-2.5% (active),-20.9% (active),93.2%,111%,96.9%,95.1%,2.73% (active),14%,3.95% (active),42.8%,76.5%,97.2,106%,83.1%,84.1%
Cn1ncc2ccc(-c3nc(-c4ccccc4)[nH]c3-c3n[nH]c(=O)n3C3CC3)cc21,93.7%,97.7%,111%,95.1%,99.4%,61.3%,81.5%,93.7%,88.8%,109%,106%,101%,95.6%,98%,106%,102%,101,97.6%,94.9%,88.4%
CCOC(=O)C1=C(C)N=C2SC=C(c3ccccc3)N2[C@H]1c1cn[nH]c1-c1ccc(Cl)cc1,51.2%,66.4%,78.7%,63%,43.3%,-1.56% (active),-56.8% (active),56.4%,49.6%,57.1%,64.6%,40.5%,-27.9% (active),41.9%,61.2%,44.8%,41,44.4%,52.6%,47.7%
COc1cc(/C=C\c2cc(/C=C\c3ccc(O)c(OC)c3)n(C(=O)CNc3ccc(Cl)cc3)n2)ccc1O,24%,51.2%,39.2%,23.3%,6.98% (active),66.9%,2.11% (active),19.5%,15.7%,90.4%,27.7%,6.99% (active),34.2%,43%,3.29% (active),25.5%,72.8,8.34% (active),70.2%,4.29% (active)
Nc1c(C(=O)Nc2ccncc2)sc2nc3c(cc12)CCCCC3,61.8%,72.3%,99.9%,81.8%,81.6%,73%,73.9%,89.5%,79.1%,86.5%,89.2%,51.8%,90.6%,90.9%,84.2%,99.5%,71.5,73.2%,76%,91.9%
C=C1C(=O)O[C@H]2[C@H]1CC/C(COC(=O)NCc1ccc(Cn3c(=O)sn(-c4ccc(OC)cc4)c3=O)cc1)=C\CC[C@@]1(C)O[C@@H]21,88.2%,94.8%,97.7%,98.9%,95.2%,-1.01% (active),-65.4% (active),97.7%,50.9%,-51.2% (active),27%,-3.73% (active),-3.77% (active),47.7%,42.3%,86.5%,97.7,82.1%,65.3%,25.7%
COc1cc(Nc2c3ccc(Cl)cc3nc3ccc(OC)cc23)c2ncccc2c1,50%,62.1%,47.9%,50.1%,21%,-0.879% (active),49.7%,34.3%,60.4%,59.6%,39.4%,53.2%,32.1%,34%,45.5%,43.3%,46.2,45%,59.6%,49.5%
CCOC(=O)CSc1nc2sc3c(c2c(=O)n1-c1ccc([N+](=O)[O-])cc1)CCCCC3,74.5%,98.8%,77.2%,47.7%,48.1%,80.3%,68.8%,66.1%,71.3%,82.8%,63.5%,75.2%,77.7%,50.4%,76.8%,71.2%,59.3,58.3%,89%,75.3%
N#Cc1c(-c2ccccc2)nc2c(c(-c3ccccc3)nn2-c2ccccc2)c1-c1ccc(N2CCOCC2)cc1,96.9%,92.7%,92.3%,95.3%,92.5%,85.8%,92%,77.2%,86.3%,79.6%,91.5%,-20% (active),104%,97.3%,95%,104%,107,93.7%,101%,92.3%
O=C(Nc1cccnc1Nc1ccc(Cl)cc1)c1cn(Cc2ccc(F)cc2)nn1,99.4%,94.2%,98.5%,112%,107%,102%,91.1%,103%,86.9%,124%,106%,108%,117%,83.9%,98.7%,103%,96.6,94.5%,105%,101%
CCN(CC)CCNC(=O)c1ccc(-c2nc3ccc4[nH]ncc4c3c3c2CCCC3)cc1,65.3%,64.7%,55.8%,57.3%,60.5%,73%,50.6%,56.1%,50.6%,63.6%,53.5%,30%,79.1%,59.6%,36.4%,58.6%,80.2,61.2%,96.7%,52.9%
Cc1nc2sc(C(=O)Nc3ccccc3)c(N)c2cc1C(=O)/C=C/c1ccccc1,10.9%,5.17% (active),10.7%,-26.2% (active),-71% (active),6.29% (active),-42.5% (active),13.2%,-57.2% (active),14.2%,1.91% (active),12%,50.1%,-9.1% (active),-74.8% (active),0.182% (active),18.1,-27% (active),54.2%,11.1%
Cc1cc2nc3c4ccccc4n(CCN(C)C)c3nc2cc1C,8.98% (active),11.3%,0.121% (active),2.09% (active),-32.7% (active),28.1%,-19.1% (active),-33.8% (active),23.2%,-29.8% (active),1.97% (active),8.35% (active),-10.5% (active),3.96% (active),8.24% (active),31.2%,27.6,12.2%,2.35% (active),13.2%
